Key:
Format in all cases: functional
[1] = test system: Plasmodium falciparum; assay: GSK_TCMDC: Inhibition of Plasmodium falciparum 3D7 in whole red blood cells, using parasite LDH activity as an index of growth. Test compounds present at 2uM
[2] = test system: Plasmodium falciparum; assay: GSK_TCMDC: Inhibition of Plasmodium falciparum Dd2 in whole red blood cells, using parasite LDH activity as an index of growth. Test compounds present at 2uM
[3] = test system: HepG2; assay: GSK_TCMDC: Percent inhibition of human HepG2 cell line. Test compounds present at 10uM.

Row | SMILES | Inhibition [1] | Inhibition [2] | Inhibition [3]
1 | Cc1ccc2nc(C)n(C3CCN(C(=O)Cc4ccccc4C)CC3)c2c1 | 100% | 100% | 2%
2 | COc1cc(C)nc2ccc(NC(=O)c3ccc(C(=O)Nc4ccc5nc(C)cc(OC)c5c4)cc3)cc12 | 96% | 72% | 27%
3 | CCN(CC)CCN(Cc1ccc(-c2ccc(C(F)(F)F)cc2)cc1)C(=O)Cn1c(CCc2cccc(F)c2F)nc(=O)c2ccccc21.O=C(O)C(O)C(O)C(=O)O | 97% | 60% | 49%
4 | O=C(O)C(F)(F)F.c1ccc2[nH]c(-c3ccc(-c4ccc(CN5CCN(c6ccncc6)CC5)cc4)cc3)nc2c1 | 100% | 100% | 48%
5 | Cc1cc(C)c(NC(=O)NC2CCN(CCCCCNC(=O)/C=C/c3ccc(Cl)c(Cl)c3)CC2)c(C)c1 | 100% | 17% | 30%
6 | O=C(/C=C/c1ccc(Cl)c(Cl)c1)NCCCCCN1CCC(NC(=O)Nc2cc(Cl)nc(Cl)c2)CC1 | 100% | 2% | 4%
7 | Cc1ccc2cc(NC(=O)c3cccc(C(=O)Nc4ccc5nc(C)ccc5c4)n3)ccc2n1 | 92% | 23% | 21%
8 | Cc1[nH]c(C)c(-c2ccc(OCc3ccc(F)cc3)cc2)c(=O)c1Cl | 95% | 96% | 0%
9 | COc1cc(OC)cc(C(=O)Nc2ccc(Nc3nc(C)cc(N(C)C)n3)cc2)c1 | 100% | 90% | 11%
10 | CC(CN1CCN(C)CC1)C(=O)Nc1ccc(-c2ccc(-c3nc4ccccc4[nH]3)s2)cc1 (stereo not drawn) | 100% | 79% | 5%
11 | Cc1cccc2nc(-c3ccc(-c4cccc(CNCc5ccccc5)c4)s3)[nH]c12.O=C(O)C(F)(F)F | 99% | 50% | 3%
12 | Cn1nc(-c2ccc(NC(=O)Nc3cc(C(F)(F)F)ccc3F)c(F)c2)c2cnc(NCCCN3CCOCC3)nc21.O=C(O)C(F)(F)F | 100% | 62% | 31%
13 | COc1ccc(-c2cccc(NC(=O)c3ccc(Cl)cc3)c2)cc1CN(C)CCN(C)C.O=C(O)C(F)(F)F | 99% | 61% | 37%
14 | COc1cccc(C2CCN(CCN3CCC(NC(=O)c4ccc(-c5ccc(Cl)cc5)cc4)CC3)CC2)c1 | 93% | 42% | 31%
15 | Cc1ccc(N2C(=O)C3C(C2=O)C2(c4ccccc4)C(=O)C3(c3ccccc3)C(c3ccccc3)=C2c2ccccc2)c(C)c1 (stereo not drawn) | 96% | 96% | 3%
16 | COc1ccc2nccc([C@@H](O)CN3CCC(NC(=O)c4cccc(C(=O)c5ccccc5)c4)CC3)c2c1 | 99% | 99% | 13%
17 | CCN(CC)/C(=N/C(=N)Nc1ccc(C)cc1)NCCCCCCN/C(=N\C(=N)Nc1ccc(C)cc1)N(CC)CC | 97% | 98% | 10%
18 | COc1ccc(OC)c(NC(=O)C2c3ccccc3C(=O)N(CC(C)C)C2c2cccs2)c1 (stereo not drawn) | 100% | 66% | 9%
19 | CN(C)CCNC(=O)N1CCCN(c2ncnc3cc(-c4ccc(Cl)cc4)sc23)CC1.O=C(O)C(F)(F)F | 98% | 21% | 41%
20 | Cl.O=C(/C=C/c1ccc(Cl)cc1)Nc1ccc2nc(CN3CCCC3)ccc2c1 | 85% | 30% | 47%
21 | COc1ccc(NC(=O)[C@H](Cc2ccccc2)Nc2cc(C)nc(NCc3ccccc3C)n2)cc1.O=C(O)C(F)(F)F | 100% | 71% | 16%
22 | Cc1nnnn1-c1ccc(C(=O)N2CCC3(CC2)CN(Cc2ccc(Cl)c(Cl)c2)C(=O)O3)cc1 | 100% | 99% | 2%
23 | Cc1ccc2nc(C)cc(N/N=C/c3ccccc3[N+](=O)[O-])c2c1 | 100% | 100% | 5%
24 | O=C(Nc1ccc(-c2nc3ccccc3[nH]2)cc1)c1ccc(Cl)s1 | 99% | 34% | 16%
25 | Cn1c(NC(=O)C2CCCN(C(=O)c3ccc(O)c(-c4ccc(Cl)c(Cl)c4)c3)C2)nc2ccccc21 (stereo not drawn) | 98% | 99% | 0%
26 | COc1cc(-c2nc(-c3ccncc3)c(-c3ccc4c(c3)CCC4=NO)[nH]2)ccc1OCCN1CCCCC1.Cl | 100% | 80% | 75%

Reference: ChEMBL document CHEMBL1157539, “Thousands of chemical starting points for antimalarial lead identification” (Nature, 2010)
